# In the supplement of paper PMC13380429:
# A number with no mark means an inactive call.
# Tested on: Vero E6 infected with SARS-CoV-2
# Test: inhibition of SARS-CoV-2 cytopathic effect; higher = more antiviral protection, active = above 15
# Details: 10000 nM; 48 h
row,Compound,inhibition of SARS-CoV-2 cytopathic effect [%]
1,COc1ccccc1N1CCN(CCCCNC(=O)c2ccc(-c3ccc(C(C)=O)cc3)cc2)CC1,-6.57
2,Cc1ccc(C(=O)N(CCCN)[C@@H](c2nc3cc(Cl)ccc3c(=O)n2Cc2ccccc2)C(C)C)cc1 [ispinesib],-4.72
3,CCCCCCNC(=O)n1cc(F)c(=O)[nH]c1=O [Carmofur],-0.73
4,CN1CCN(CCCN2c3ccccc3Sc3ccc(S(=O)(=O)N(C)C)cc32)CC1 [thioproperazine],1.7
5,CC1(C)OC(=O)NC1=O [dimethadione],0.15
6,CN(C(=O)c1c(O)c2ccccc2n(C)c1=O)c1ccccc1 [roquinimex],0
7,COc1ccc(CC2NCCc3cc(OC)c(OC)cc32)cc1OC (stereo not drawn) [tetrahydropapaverine],-3.09
8,O=C(Nc1nc2cccc(-c3ccc(CN4CCS(=O)(=O)CC4)cc3)n2n1)C1CC1 [filgotinib],-1.27
9,C=CCSCC1Nc2cc(Cl)c(S(N)(=O)=O)cc2S(=O)(=O)N1 (stereo not drawn) [althiazide],0.04
10,Cc1c(Cl)cccc1S(=O)(=O)Nc1nc(NCCc2ccccc2)nc2c1CN(Cc1ccccc1)CC2,-1.37
11,O=C(Nc1ccc(S(=O)(=O)C(F)(F)F)cc1)C1=CCN(c2ncccc2C(F)(F)F)CC1,-2.58
12,CCC(=O)NO,2.29
13,CCCCCCCCCCCCCCOC(=O)c1cccnc1 [myristyl-nicotinate],1.2
14,CCOC(=O)[C@H]1O[C@@H]1C(=O)N[C@@H](CC(C)C)C(=O)NCCC(C)C [aloxistatin],11.2
15,CCc1cc(-c2[nH]nc(C)c2-c2ccc3c(c2)OCCO3)c(O)cc1O,-2.59
16,CC1(C)Oc2ccc(C#N)cc2[C@@H](N2CCCC2=O)[C@@H]1O [levcromakalim],2.06
17,CC1(C)[C@@H](OC(=O)CCC(=O)O)CC[C@]2(C)[C@H]3C(=O)C=C4[C@@H]5C[C@@](C)(C(=O)O)CC[C@]5(C)CC[C@@]4(C)[C@]3(C)CC[C@@H]12,-1.29

row,Compound,inhibition of SARS-CoV-2 cytopathic effect [%]
1,CC(C)C[C@H](NC(=O)[C@@H](O)[C@H](N)Cc1ccccc1)C(=O)O [ubenimex],1.71
2,Nc1ncnc2c1C(=O)N(c1ccc([C@H]3CC[C@H](CC(=O)O)CC3)cc1)CCO2,4.43
3,OCc1c[nH]c2ccccc12 [indole-3-carbinol],-14.3
4,CCCCCCCCCCCCCCCC(=O)O[C@@H]1[C@@H](O)[C@@H](O)[C@@H]([C@H](NC(=O)[C@@H]2C[C@@H](CCC)CN2C)[C@H](C)Cl)O[C@@H]1SC [clindamycin-palmitate],-3.94
5,Cc1ccccc1N1CCN(S(=O)(=O)C[C@]23CC[C@H](C[C@@H]2NC(=O)[C@@H](N)CCS(C)(=O)=O)C3(C)C)CC1,0.11
6,Cc1nnc(NS(=O)(=O)c2ccc(N)cc2)s1 [sulfamethizole],3.18
7,C[C@@H](NCCCc1cccc(C(F)(F)F)c1)c1cccc2ccccc12 [cinacalcet],-3.52
8,CN(C)CCCCSC(=N)N,2.12
9,COc1ccc([C@@H]2CC(=O)c3c(O)cc(O[C@@H]4O[C@H](CO)[C@@H](O)[C@H](O)[C@H]4O[C@@H]4O[C@@H](C)[C@H](O)[C@@H](O)[C@H]4O)cc3O2)cc1O [neohesperidin],-3.03
10,NC(=O)CC[C@H](N)C(=O)O [L-glutamine],-2.64
11,O=C1[C@H](CC[C@H](O)c2ccc(F)cc2)[C@@H](c2ccc(O)cc2)N1c1ccc(F)cc1 [ezetimibe],5.44
12,COC(=O)Nc1nc2cc(SC(C)C)ccc2[nH]1 [methiazole],-1.24
13,Nc1nc(F)nc2c1ncn2[C@@H]1O[C@H](COP(=O)(O)O)[C@@H](O)[C@@H]1O [fludarabine-phosphate],-4.26
14,CCN1CCC[C@H]1CNC(=O)c1c(O)c(Cl)cc(Cl)c1OC [raclopride],-0.07
15,COc1ccc(C2CC(c3ccccc3)=NN2c2ccc(S(N)(=O)=O)cc2)cc1 (stereo not drawn),0.95
16,Cc1ncc(CO)c(/C=N/NC(=O)c2ccncc2)c1O [pyridoxal-isonicotinoyl-hydrazone],-0.54
